Data as given in PubChem BioAssay (NCI).
About 79,000 compounds went through this panel and 15% of them were active in at least one assay; those are over-represented in the sample as a whole. Values without a mark were called inactive. Active and inactive are the calls of the source. No stated cut-off is given here; in the data, active means growth inhibition above about 70%; inactive means the rest.

Key:
[1] = NCI Yeast Anticancer Drug Screen. Data for the mec2-1 strain (AID 157); details: S. cerevisiae mec2-1 strain, active compounds read high
In short: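 Test agents were screened against the mec2-1 yeast strain, with defined DNA repair or cell cycle alteration. Growth was scored as inhibition against vehicle-only controls.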

[2] = NCI Yeast Anticancer Drug Screen. Data for the rad14 strain (AID 159);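 further: 0% = growth of vehicle-treated control cultures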; details: S. cerevisiae rad14 strain growth inhibition, active compounds read high
In short: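 Readout: yeast growth inhibition, referenced to vehicle-only cultures. Strain bears a defined alteration in DNA damage repair.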

[3] = NCI Yeast Anticancer Drug Screen. Data for the sgs1 mgt1 strain (AID 161);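 further: 0% = growth of cultures given vehicle only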; details: S. cerevisiae sgs1 mgt1 strain, active compounds read high
In short: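 Test agents were incubated with a DNA-repair-mutant yeast strain. Growth was then read and compared against vehicle-treated controls.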

[4] = NCI Yeast Anticancer Drug Screen. Data for the cln2 rad14 strain (AID 165);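 further: 0% = growth equal to vehicle treated cultures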; details: S. cerevisiae cln2 rad14 strain, active compounds read high
In short: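 Growth of compound-exposed yeast (cln2 rad14 genotype) measured and expressed as inhibition relative to vehicle.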

[5] = NCI Yeast Anticancer Drug Screen. Data for the bub3 strain (AID 167); details: S. cerevisiae bub3 mutant strain, active compounds read high
In short: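 Part of a panel of yeast mutants defective in DNA damage repair or cell cycle regulation. Each strain is grown with compound, and inhibition is calculated relative to solvent-treated cultures.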

[6] = NCI Yeast Anticancer Drug Screen. Data for the sgs1 strain (AID 173);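 further: 0% = growth of vehicle-only control cultures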; details: S. cerevisiae sgs1 mutant, active compounds read high
In short: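 Relative growth inhibition, referenced to vehicle, was determined in a yeast strain with a defined alteration affecting DNA damage repair or cell cycle control after compound exposure.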

[7] = NCI Yeast Anticancer Drug Screen. Data for the mlh1 rad18 strain (AID 175); details: S. cerevisiae mlh1 rad18 strain growth inhibition, active compounds read high
In short: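 In this whole-cell yeast screen, a strain with altered DNA damage repair is challenged with compound, and its growth is measured against matched vehicle-treated controls.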

[8] = NCI Yeast Anticancer Drug Screen. Data for the rad18 strain (AID 177); details: S. cerevisiae rad18 mutant growth inhibition, active compounds read high
In short: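 Screen uses a yeast strain with a defined lesion in DNA damage repair; compound effect is read as loss of growth compared to untreated vehicle cultures.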

[9] = NCI Yeast Anticancer Drug Screen. Data for the rad52 strain (AID 147);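 further: 0% = growth of vehicle-treated control cultures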; details: S. cerevisiae rad52 mutant growth inhibition, active compounds read high
In short: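 Measured: yeast growth inhibition. System: strain with a defined DNA damage repair alteration. Reference: vehicle-treated control cultures.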

[10] = NCI Yeast Anticancer Drug Screen. Data for the wt1 strain (AID 149);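 further: 0% = growth of vehicle-treated wt1 cultures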; details: S. cerevisiae wt1 strain (SPY 50644) growth inhibition, active compounds read high
In short: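 The wt1 strain was treated with compounds, and growth was compared with vehicle-treated cultures to give inhibition.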

[11] = NCI Yeast Anticancer Drug Screen. Data for the rad50EPP+ strain (AID 151);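 further: 0% = growth of vehicle-treated control cultures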; details: S. cerevisiae rad50 mutant strain, active compounds read high
In short: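 One strain with a rad50 alteration (rad50EPP+) was compound-treated, its growth then compared to that of vehicle controls.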

[12] = NCI Yeast Anticancer Drug Screen. Data for the mgt1 strain (AID 153); details: S. cerevisiae mgt1 mutant growth inhibition, active compounds read high
In short: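 After exposure of the mgt1 yeast mutant to compound, growth was measured and reported as inhibition compared with vehicle controls.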

[13] = NCI Yeast Anticancer Drug Screen. Data for the rad50 strain (AID 155);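 further: 0% = growth of vehicle-only cultures of the same strain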; details: S. cerevisiae rad50 strain growth inhibition, active compounds read high
In short: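 Cells are treated with compound, grown, and their growth is then scored against vehicle-only cultures of the same repair-deficient yeast strain.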

[14] = NCI Yeast Anticancer Drug Screen. Data for the CLN2oe strain (AID 163);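 further: 0% = growth of vehicle-only control cultures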; details: S. cerevisiae CLN2oe strain, active compounds read high
In short: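 Here, growth inhibition in a cell-cycle-altered yeast strain after compound exposure was quantified against vehicle control growth.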

[15] = NCI Yeast Anticancer Drug Screen. Data for the wt2 strain (AID 169);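 further: 0% = growth of vehicle-treated yeast cultures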; details: S. cerevisiae wt2 strain growth inhibition, active compounds read high
In short: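 Genetically defined yeast strains from a DNA-repair/cell-cycle panel were used. Compound-exposed yeast growth was measured, and the inhibition was calculated relative to vehicle treatment.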

[16] = NCI Yeast Anticancer Drug Screen. Data for the mlh1 strain (AID 171);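 further: 0% = growth of vehicle-treated control cultures of the same strain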; details: S. cerevisiae mlh1 strain growth inhibition, active compounds read high
In short: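 Here the genetically defined yeast mutant is grown with each compound, and the extent to which its growth falls below that of vehicle-exposed cells is reported.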

[17] = at 5.0 µM (retest, dose inferred, filed as 0.5)
[18] = at 50.0 µM (retest, dose inferred, filed as 5.0)

Structure (SMILES): Cc1nn(-c2cc(Cl)ccc2[N+](=O)[O-])c(C)c1Cl
- growth inhibition [1, 17]: -7%
- growth inhibition ([1]; at 11.0 µM): 3%
- growth inhibition ([1]; at 33.0 µM): 2%
- growth inhibition [1, 18]: -18%
- growth inhibition ([1]; at 50.0 µM): 54.1%
- growth inhibition ([1]; at 100.0 µM): 4%
- growth inhibition ([2]; at 1.2 µM): -1%
- growth inhibition ([2]; at 3.7 µM): 0%
- growth inhibition ([2]; at 11.0 µM): 4%
- growth inhibition ([2]; at 33.0 µM): 2%
- growth inhibition ([2]; at 100.0 µM): 3%
- growth inhibition [3, 17]: -15%
- growth inhibition [3, 18]: -10%
- growth inhibition ([3]; at 50.0 µM): 43.6%
- growth inhibition [4, 17]: 39%
- growth inhibition [4, 18]: 4%
- growth inhibition ([4]; at 50.0 µM): 26.1%
- growth inhibition ([5]; at 1.2 µM): 1%
- growth inhibition ([5]; at 3.7 µM): 7%
- growth inhibition [5, 17]: -6%
- growth inhibition ([5]; at 11.0 µM): 20%
- growth inhibition ([5]; at 33.0 µM): 24%
- growth inhibition [5, 18]: -6%
- growth inhibition ([5]; at 50.0 µM): 64.2%
- growth inhibition ([5]; at 100.0 µM): 16%
- growth inhibition ([6]; at 1.2 µM): -1%
- growth inhibition ([6]; at 3.7 µM): -2%
- growth inhibition ([6]; at 11.0 µM): -1%
- growth inhibition ([6]; at 33.0 µM): -1%
- growth inhibition ([6]; at 100.0 µM): 2%
- growth inhibition [7, 17]: -3%
- growth inhibition [7, 18]: -9%
- growth inhibition ([7]; at 50.0 µM): 15.2%
- growth inhibition ([8]; at 1.2 µM): 2%
- growth inhibition ([8]; at 3.7 µM): 2%
- growth inhibition ([8]; at 11.0 µM): 2%
- growth inhibition ([8]; at 33.0 µM): -14%
- growth inhibition ([8]; at 100.0 µM): 1%

Structure (SMILES): CN(N=O)N1C(=O)SCC(c2ccccc2)(c2ccccc2)C1=O
- growth inhibition ([9]; at 1.2 µM): -2%
- growth inhibition ([9]; at 3.7 µM): 1%
- growth inhibition ([9]; at 11.0 µM): 6%
- growth inhibition ([9]; at 33.0 µM): 16%
- growth inhibition ([9]; at 100.0 µM): 42%
- growth inhibition ([10]; at 1.2 µM): -3%
- growth inhibition ([10]; at 3.7 µM): -5%
- growth inhibition ([10]; at 11.0 µM): -3%
- growth inhibition ([10]; at 33.0 µM): -3%
- growth inhibition ([10]; at 100.0 µM): 4%
- growth inhibition ([11]; at 1.2 µM): -4%
- growth inhibition ([11]; at 3.7 µM): 0%
- growth inhibition ([11]; at 11.0 µM): 0%
- growth inhibition ([11]; at 33.0 µM): 2%
- growth inhibition ([11]; at 100.0 µM): 3%
- growth inhibition ([12]; at 1.2 µM): -1%
- growth inhibition ([12]; at 3.7 µM): 1%
- growth inhibition ([12]; at 11.0 µM): 1%
- growth inhibition ([12]; at 33.0 µM): -1%
- growth inhibition ([12]; at 100.0 µM): 3%
- growth inhibition ([13]; at 1.2 µM): 3%
- growth inhibition ([13]; at 3.7 µM): 4%
- growth inhibition [13, 17]: -26%
- growth inhibition ([13]; at 11.0 µM): 13%
- growth inhibition ([13]; at 33.0 µM): 11%
- growth inhibition [13, 18]: 66%
- growth inhibition ([13]; at 50.0 µM): 56%
- growth inhibition ([13]; at 100.0 µM): 37%
- growth inhibition ([1]; at 1.2 µM): 0%
- growth inhibition ([1]; at 3.7 µM): 1%
- growth inhibition [1, 17]: 10%
- growth inhibition ([1]; at 11.0 µM): 1%
- growth inhibition ([1]; at 33.0 µM): 5%
- growth inhibition [1, 18]: 40%
- growth inhibition ([1]; at 50.0 µM): 32.2%
- growth inhibition ([1]; at 100.0 µM): 27%
- growth inhibition ([2]; at 1.2 µM): 1%
- growth inhibition ([2]; at 3.7 µM): -5%
- growth inhibition ([2]; at 11.0 µM): -3%
- growth inhibition ([2]; at 33.0 µM): -10%
- growth inhibition ([2]; at 100.0 µM): -4%
- growth inhibition [3, 17]: 9%
- growth inhibition [3, 18]: 64%
- growth inhibition ([3]; at 50.0 µM): 48.5%
- growth inhibition ([14]; at 1.2 µM): -1%
- growth inhibition ([14]; at 3.7 µM): 4%
- growth inhibition ([14]; at 11.0 µM): 4%
- growth inhibition ([14]; at 33.0 µM): 2%
- growth inhibition ([14]; at 100.0 µM): 9%
- growth inhibition ([5]; at 1.2 µM): -2%
- growth inhibition ([5]; at 3.7 µM): 1%
- growth inhibition [5, 17]: 3%
- growth inhibition ([5]; at 11.0 µM): 12%
- growth inhibition ([5]; at 33.0 µM): 15%
- growth inhibition [5, 18]: 70% (active)
- growth inhibition ([5]; at 50.0 µM): 66.2%
- growth inhibition ([5]; at 100.0 µM): 26%
- growth inhibition ([15]; at 1.2 µM): -1%
- growth inhibition ([15]; at 3.7 µM): -1%
- growth inhibition ([15]; at 11.0 µM): -1%
- growth inhibition ([15]; at 33.0 µM): 1%
- growth inhibition ([15]; at 100.0 µM): 11%
- growth inhibition ([16]; at 1.2 µM): 3%
- growth inhibition ([16]; at 3.7 µM): -1%
- growth inhibition ([16]; at 11.0 µM): 1%
- growth inhibition ([16]; at 33.0 µM): 2%
- growth inhibition ([16]; at 100.0 µM): -8%
- growth inhibition ([6]; at 1.2 µM): -1%
- growth inhibition ([6]; at 3.7 µM): 0%
- growth inhibition ([6]; at 11.0 µM): 5%
- growth inhibition ([6]; at 33.0 µM): 13%
- growth inhibition ([6]; at 100.0 µM): 35%
- growth inhibition [7, 17]: -7%
- growth inhibition [7, 18]: 71% (active)
- growth inhibition ([7]; at 50.0 µM): 84.5% (active)
